Screening data (PubChem BioAssay)
The sample as a whole holds a higher share of hits than the screen did.
Cycloheximide cs = affects cycloheximide protein synthesis inhibition readout, counter-screen; 300,000 tested, 12% active; max response, %; cell reporter, cycloheximide protein synthesis inhibition counterscreen; in the data active means max response mostly above about 13%, no sharp cut-off; inactive means mostly below about 14%; further: read at 38.3 µM for the half of the compounds with a filed dose; 0% is about no effect
AMA1 RON2 block = AMA1-RON2 (P. falciparum) interaction inhibition; AlphaScreen AMA1-biotinylated RON2 peptide binding; Potency, µM (titrated, usually from 58.2 µM), for inactives: at the highest dose activity change, negative = inhibition, usual class: inhibitors; 360,000 tested, 0.2% active; active means well fitted inhibition curve with a large enough effect; inconclusive means small, poorly fitted or top-dose-only effect; inactive means no such curve, though single readings can be large or run the other way;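 further: potency means the concentration at half of the fitted maximal effect; 0% = vehicle wells and -100% = peptide control; nearly all actives have a fitted effect of over 45% in size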
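AMA1 (3D7) with his tag at 25 nM final met compounds first, then biotinylated RON2 peptide at 25 nM; detection used donor plus acceptor beads, 10 µg/mL apiece, read by AlphaScreen after 30 min at room temperature.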
Shiga inhibitor = Shiga toxin inhibition. Vero cells, Shiga toxin protein synthesis inhibition reporter. inhibition, % at 38.7 µM. 290,000 tested, 9.2% active. AID 2315; in the data active means inhibition mostly above about 28%, no sharp cut-off; inactive means mostly below about 43%; further: 0% is about no effect
LASV entry inh = blocks Lassa virus binding to or entry into cells; 300,000 tested, 1.2% active; AID 540256; Lassa virus pseudotype entry inhibition, cell reporter; Potency, µM (top dose mostly 37.9 µM), for the others: at the highest dose activity change, negative = inhibition, usual class: inhibitors; calls by dose curve; tested in HEK293 cells; further: potency means the concentration at half of the fitted maximal effect; on the % scale 0 is the no-effect control and ±100 the full control effect; nearly all actives have a fitted effect of over 50% in size
MARV entry inh = inhibitors of Marburg virus binding or cell entry; Marburg virus pseudotyped entry inhibition, cell reporter; Potency, µM (series often up to 37.8 µM), for inactives: top-dose activity change, negative = inhibition, most hits filed as inhibitors; 300,000 tested, 1.8% active; calls by dose curve; tested in HEK293 cells; further: potency means the concentration at half of the fitted maximal effect; on the % scale 0 is the no-effect control and ±100 the full control effect
Starred values were filed as active, the others as inactive; ? = inconclusive; / = no result shown; [ ] = another dose, or the depositor's remark.

SMILES	Cycloheximide cs	AMA1 RON2 block	Shiga inhibitor	LASV entry inh	MARV entry inh
O=C(CCc1nnc(CCCc2ccccc2)o1)NC(C1CC1)C1CC1	33.4*	22.6%	55.2*	-19.1%[46.1 µM]	?
COCCn1nnnc1C(c1ccccc1OC)N1CCN(C(=O)c2ccco2)CC1 (stereo not given)	7.0	0.0%	15.0	8.6%	8.5%[46.1 µM]
O=C(Nc1ccc2ccccc2c1)c1ccc(Cl)cc1Cl	26.0*	-7.8%	31.7*	/	/
Cc1occc1-c1nnc(SCC(=O)N(C)C)o1	32.6*	17.2%	54.4	?	20.4%
COc1ccc(-c2nc3cccc(C)n3c2NCc2ccco2)cc1OC	16.1*	-12.9%	-3.9	-28.2%	?
O=C(CN1C(=O)S/C(=C\C=C\c2ccccc2)C1=O)NC1CCS(=O)(=O)C1 (stereo not given)	48.2*	1.6%	46.2*	/	/
CC(=O)NC1=C(NC2CCS(=O)(=O)C2)C(=O)c2ccccc2C1=O (stereo not given)	7.3	-8.3%	-32.4	-16.3%	?
Cc1cc(C)n(CCC(=O)N2c3ccccc3CC2C)n1 (stereo not given)	-4.3	4.7%	-7.6	/	/
CC(C)(C)c1ccc(C(=O)Nc2ccccc2NC(=O)c2ccco2)cc1	20.2*	-10.4%	29.4*	?	?
CCOC(=O)C1(Cc2cccc(Cl)c2)CCCN(C(=O)CCC(=O)N(C)C)C1 (stereo not given)	-1.6	7.0%	1.1	/	/
CCOC(=O)C1(Cc2ccc(OC)cc2)CCN(C(=O)CCn2cccn2)CC1	30.2*	-17.4%	88.4	10.0%	5.3%[46.1 µM]
COCCNC(=O)C(=O)Nc1ccc(Br)cc1	46.7*	?	71.1*	16.2%	-9.1%
COc1ccc(CNC(=O)CCNC(=O)C2CCN(S(=O)(=O)c3ccc(OC)cc3)CC2)cc1	/	0.0%	/	/	/
CCOC(=O)c1ccc(NC(=S)N2CCSC2c2ccc(Br)cc2)cc1 (stereo not given)	13.3*	21.6%	16.2	4.8%	7.0%
O=C(Oc1ccc2cccc(OC(=O)N3CCOCC3)c2c1)N1CCOCC1	-0.8	9.1%	-10.2	5.0%	2.8%
CN1C/C(=C/c2ccccc2[N+](=O)[O-])C(=O)/C(=C\c2ccccc2[N+](=O)[O-])C1	/	-1.2%	/	8.91µM*	3.16µM*
Cc1ccc(NC(=O)/C(C#N)=C(\N)C(Cl)(Cl)Cl)nc1	38.1*	5.9%	76.4*	?	-20.0%[46.1 µM]
COc1cc(-c2nc3oc4ccccc4c(=O)c3c(=O)n2Cc2ccco2)cc(OC)c1OC	21.6*	0.5%	40.0*	6.31µM*	7.94µM*
O=C(CNC(=O)c1cccc(F)c1)N/N=C/c1cccs1	6.2	-1.4%	27.1	/	/
CCOC(=O)c1ccc(NC(=O)C2=C(C)Nc3nc(CCCO)nn3C2c2ccc(OC)cc2)cc1 (stereo not given)	44.0*	-5.8%	66.0*	1.1%	0.8%
CCOC(=O)Nc1ccc2c(c1)N(C(=O)N1CCN(C)CC1)c1ccccc1CC2	5.5	-2.0%	-3.8	/	/
Cc1cccc(N2C(=O)CN(Cc3ccccc3)C2=S)c1	-2.1	36.3%	22.5	12.6%[46.1 µM]	18.6%[46.1 µM]
CN[C@@H]1C[C@@H](c2ccc(Cl)c(Cl)c2)c2ccccc21	-2.5	/	-10.7	13µM*	4.61µM*
CCCCC(=O)N(C)c1c(CC)nc2c(OCc3cc(Cl)cc(Cl)c3)cccn12	/	-10.1%	/	/	/
Cc1nc(SCC(=O)Nc2ccc(S(=O)(=O)N3CCOCC3)cc2)c2c(C)c(C)sc2n1	/	25.4%	/	1.12µM*	?
SMILES	Cycloheximide cs	AMA1 RON2 block	Shiga inhibitor	LASV entry inh	MARV entry inh
COC(=O)NCC(c1ccco1)N1CCN(c2ccc(F)cc2)CC1 (stereo not given)	5.7	-2.4%	2.4	-28.3%	0.9%
O=c1c2ccccc2nc(-c2ccccc2)n1CCCN1CCOCC1	-2.7	42.0%	31.3	?	11.0%
CCN(C=NC1=NN(c2cccc(C(F)(F)F)c2)CC1)CC	37.1*	?	66.2	-1.8%	?
Oc1cccc(-c2nc3c4c(ncn3n2)-c2ccccc2CC42CCCC2)c1	-2.5	-9.6%	-15.5	-16.7%[14.3 µM]	23.1µM*
Cc1ccc(C)c(N2CCN(C(=O)c3cnc4c(-c5ccccc5)c(C)nn4c3C)CC2)c1	/	/	/	-5.1%[46.1 µM]	/
O=C(c1cc2c(s1)-c1ccccc1OC2)N1CCC2(CC1)OCCO2	39.8*	-5.4%	38.6*	33.9%[14.3 µM]	-10.9%
CCc1ccc2nc3nc(C)cc(C)c3c(N)c2c1	19.6*	1.3%	90.8*	?	?
CCCC(C)NC(=O)CSc1nc2ccc(C)cc2[nH]1 (stereo not given)	-1.1	-9.7%	11.2	-5.7%	-2.3%
CC(C)Cc1ccc(CN2CCCC(NC(=O)c3ccnn3C)C2)cc1 (stereo not given)	7.9	5.0%	-34.1	?	10µM*
COC(=O)[C@@H]1[C@@H](c2ccccc2)[C@H]2C(=O)c3c(OC)cc(OC)cc3O[C@@]12c1ccc(OC)cc1	/	/	/	/	3.3%[14.2 µM]
COc1cc(N)ccc1NC(=O)c1cc2ccccc2o1	41.9*	-8.5%	63.8*	/	/
CN(CCC#N)c1ccc(C=C(C#N)c2ccc(Br)cc2)cc1	/	-21.7%	/	/	/
COc1ccc(C=NNC(=O)CCCCC(=O)NN=Cc2ccc(OC)cc2)cc1	/	22.5%	/	?	-19.7%[46.1 µM]
C[C@H]1CN([C@@H](C)CO)S(=O)(=O)c2ccc(C#Cc3ccccn3)cc2O[C@@H]1CN(C)C(=O)C1CC1	/	1.7%	/	/	/
COc1cc2c(cc1OC)C(COc1cc(C)cc(C)c1)N(C(C)=O)CC2 (stereo not given)	8.8	-1.0%	22.0	/	/
Clc1ccc(OCc2nc3ccccc3[nH]2)cc1	32.0*	4.2%	55.6*	?	?
Cc1nc(-c2cccc(NC(=O)c3ccc(Br)o3)c2)cs1	16.5	-2.7%	25.5	/	/
CCOC(=O)Cn1nc(/C=C/c2ccc(C)cc2)ccc1=O	8.2	4.0%	27.5	0.2%	?
O=C1CN(C(=O)/C=C/c2cccc(Cl)c2)c2ccccc2N1	-3.2	3.5%	-10.4	?	?
O=C(COC(=O)c1cc(Cl)ccc1O)c1ccc2c(c1)OCO2	/	-0.4%	/	-0.6%	?
Cc1ccc(C(=O)COC(=O)c2ccc(-c3cnc4ccccc4n3)cc2)cc1C	14.5*	9.7%	-4.7	4.1%	27.7%
COc1cccc(Cn2c(CNS(=O)(=O)c3ccc(C(C)(C)C)cc3)nc3cccnc32)c1	/	/	/	-2.8%[46.1 µM]	/
Cc1ccc(OCc2cc(C(=O)N3CCN(C4CCCC4)CC3)no2)cc1C	41.7*	-23.2%	52.8*	-3.4%	?
O=[N+]([O-])c1ccccc1NCCNc1ncc(C(F)(F)F)cc1Cl	28.6*	-12.1%	120.6*	17.4%	0.6%
Cc1ccc(C(C)(C)NC(=O)C2CCC(=O)N(CCCN3CCOCC3)C2)cc1 (stereo not given)	-3.4	-9.9%	-3.9	/	/
O=C(NC(=S)Nc1cc([N+](=O)[O-])ccc1O)c1ccc2c(c1)OCO2	42.1*	93.1%	82.6*	?	?
Cc1ccc(NC(=O)c2ccc(F)cc2)nc1	1.7	-2.9%	-2.4	/	/
COCCN(C(=O)C(C)C)c1nnc(-c2ccc(C)cc2)s1	29.3	-7.7%	83.2*	0.3%	?
CN(C)c1ccc(N2C(=NC(=O)C3CCCO3)SC3CS(=O)(=O)CC32)cc1 (stereo not given)	37.9*	0.0%	21.5	/	/
OCCN1CCN(Cc2nc(-c3cccc(Cl)c3)no2)CC1	2.3	-14.3%	31.0	?	?
